# Reference: PubChem BioAssay
# For some assays here: Results with a measured potency or affinity are listed apart. The source made the active and inactive calls.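 Rule for the calls, unless noted: active = compounds killing one labelled cell type while sparing the other, by normalised counts and ratio limits, not self-fluorescent; inactive = the rest.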
# Key:
# [1] = differential killing of epithelial or mesenchymal cells, primary screen, imaging, PC-3E GFP, TEM4-18 mCherry, co-culture (AID 1345086); conditions: imaging cell counts, at 1 µM; for red/green cell ratio (normalised): actives lie on both sides;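 for all read-outs here: cells exposed to compound for 72 h before imaging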;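 for red/green cell ratio (normalised): normalised mesenchymal count divided by normalised epithelial count so high means epithelial killing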
# [2] = test system: Aerobactin synthetase IucA (Klebsiella pneumoniae hvKP1); assay: Biochemical IucA enzyme inhibition primary screen of the Spectrum library (AID 1346200; call rule not given here;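 note: 100% = wells without compound and 0% = wells lacking enzyme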); conditions: malachite green pyrophosphate, A620, at 8 µM, stronger effect = lower value
# [3] = target: Mitogen-activated protein kinase 7 (Homo sapiens) (UniProt Q13164); assay: ERK5 transactivation activators in reporter cells, primary screen, cell-based, HTS (AID 1508626;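 active = luciferase signal above three times the same-plate solvent-only control wells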;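 note: luciferase driven by Gal4-ERK5 fusion binding five Gal4 sites before minimal TATA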); conditions: HeLa Gal4-ERK5 transactivation, 18 h, at 5 µM, stronger effect = higher value
# Chain of Mitogen-activated protein kinase 7 (Homo sapiens) (Q13164 whole entry, looked up, the tested form may be a part): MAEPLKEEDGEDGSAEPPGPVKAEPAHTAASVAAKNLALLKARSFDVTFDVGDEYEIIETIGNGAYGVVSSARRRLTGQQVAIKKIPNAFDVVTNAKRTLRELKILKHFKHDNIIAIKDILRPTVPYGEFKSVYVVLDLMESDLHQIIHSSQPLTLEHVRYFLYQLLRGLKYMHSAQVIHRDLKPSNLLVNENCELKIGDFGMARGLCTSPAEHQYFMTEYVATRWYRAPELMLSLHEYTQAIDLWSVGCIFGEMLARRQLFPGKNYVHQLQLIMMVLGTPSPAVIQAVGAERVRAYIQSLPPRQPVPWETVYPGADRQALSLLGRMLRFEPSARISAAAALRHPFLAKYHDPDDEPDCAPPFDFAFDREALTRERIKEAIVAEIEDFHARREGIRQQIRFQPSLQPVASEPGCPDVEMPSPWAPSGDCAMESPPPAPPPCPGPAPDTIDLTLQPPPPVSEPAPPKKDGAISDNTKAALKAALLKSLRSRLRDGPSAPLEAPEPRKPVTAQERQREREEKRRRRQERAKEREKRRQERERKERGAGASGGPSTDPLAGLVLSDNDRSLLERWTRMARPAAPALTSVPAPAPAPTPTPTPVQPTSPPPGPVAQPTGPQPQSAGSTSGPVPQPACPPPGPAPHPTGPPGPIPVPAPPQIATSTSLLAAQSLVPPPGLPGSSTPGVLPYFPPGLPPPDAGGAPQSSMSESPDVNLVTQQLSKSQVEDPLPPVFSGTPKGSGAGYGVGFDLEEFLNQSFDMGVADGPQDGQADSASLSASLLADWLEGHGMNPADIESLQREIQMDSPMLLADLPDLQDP
# [4] = sensitizers of A549 cells to miR-34 induction, primary screen, imaging, A549 dox-inducible miR-34, nuclei and caspase counts (AID 1347080;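 active = compounds whose cell count with miR-34 switched on is under 0.7 times the count with it off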); conditions: A549 miR-34 inducible, Hoechst nuclei count, 48 h
# [5] = polyglutamine-triggered caspase-3 activation inhibitors, cell-based (AID 1583); conditions: polyglutamine-induced caspase-3 activation, cell assay; stronger effect = higher value;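 tested at 10 µM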
# [6] = suppressors of polyQ aggregation in yeast, 75Q-TubU reporter (AID 1593); conditions: Yeast 75Q polyglutamine aggregation reporter
# [7] = rescue of polyQ-huntingtin neuronal dysfunction in worms, whole organism, C. elegans mechanosensory neurons, N-terminal huntingtin (AID 1599); conditions: touch response, stronger effect = higher value
# [8] = inhibitors of mitochondrial cytochrome c release, biochemical, purified mitochondria (AID 1603); conditions: stronger effect = lower value;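 note: mouse liver mitochondria challenged with calcium chloride; signal normalized to the plate average as 100%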
# [9] = inhibitors of polyQ protein aggregation (AID 1604); conditions: polyglutamine-induced protein aggregation inhibition assay; stronger effect = higher value; tested at 2.5 µM
# [10] = enhancers of glutamate uptake in motor neurons, MN-1 cell line (AID 1612); conditions: MN-1 motor neuron cells, stronger effect = higher value;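 note: tested at 1 µM final; 0% = mean of DMSO vehicle wells on each plate; positive means more glutamate uptake than control and negative means less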
# [11] = suppressors of polyglutamine aggregation in yeast, 75Q-TubH (AID 1616); conditions: S. cerevisiae 75Q-TubH polyglutamine aggregation suppression; stronger effect = higher value
# [12] = liver-stage malaria parasite growth inhibition, primary screen, cell-based, HepG2, luciferase luminescence, HepG2 viability (AID 624349; in the data active = parasite load remaining mostly below about 12%, no sharp cut-off; inactive = mostly above about 10%;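 note: 100% = mean of DMSO negative control wells on the same plate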); conditions: P. berghei liver stage in HepG2, luciferase luminescence, concentration not given here; parasite load remaining: stronger effect = lower value; viability: measured here: HepG2 viability without parasites
# [13] = target: NAD(+) hydrolase SARM1 (Homo sapiens) (UniProt Q6SZW1); assay: SARM1 TIR NADase inhibitors, cell lysate, NAD-Glo luminescence (AID 1508614;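 active = compound whose remaining NAD level is above about 45 nM, limit read from the data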;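 note: higher remaining NAD means stronger inhibition of SARM1 NADase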); conditions: SAM-TIR HEK293T lysate NADase, at 1 µM, stronger effect = higher value
# Chain of NAD(+) hydrolase SARM1 (Homo sapiens) (Q6SZW1 whole entry, looked up): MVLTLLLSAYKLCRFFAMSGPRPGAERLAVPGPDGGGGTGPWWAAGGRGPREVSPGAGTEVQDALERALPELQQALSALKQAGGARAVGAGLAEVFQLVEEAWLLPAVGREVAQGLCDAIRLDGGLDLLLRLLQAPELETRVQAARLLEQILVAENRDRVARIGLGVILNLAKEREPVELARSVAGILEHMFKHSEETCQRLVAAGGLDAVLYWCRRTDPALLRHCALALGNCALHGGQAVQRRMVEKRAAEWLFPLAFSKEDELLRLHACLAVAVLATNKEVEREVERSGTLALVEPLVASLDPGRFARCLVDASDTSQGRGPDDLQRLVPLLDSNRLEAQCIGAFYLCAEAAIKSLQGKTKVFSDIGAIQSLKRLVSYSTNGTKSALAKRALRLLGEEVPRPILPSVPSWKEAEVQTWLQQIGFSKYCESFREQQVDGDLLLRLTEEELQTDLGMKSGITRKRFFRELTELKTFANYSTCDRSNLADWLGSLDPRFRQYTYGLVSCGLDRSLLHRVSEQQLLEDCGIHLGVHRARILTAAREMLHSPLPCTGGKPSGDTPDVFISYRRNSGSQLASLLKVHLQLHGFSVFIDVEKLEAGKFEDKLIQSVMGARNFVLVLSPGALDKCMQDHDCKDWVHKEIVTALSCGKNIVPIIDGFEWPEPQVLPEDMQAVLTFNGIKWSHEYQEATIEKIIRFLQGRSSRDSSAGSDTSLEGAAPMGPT
# [14] = reducers of polyQ inclusions in PC12 cells, cell-based, NGF-treated PC12, GFPQ80 (AID 1614); conditions: PC12 NGF-treated GFP-polyQ80 inclusion reduction;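 note: lower means fewer inclusions and 0 means no inclusions at all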
# [15] = measured here: epithelial PC-3E GFP cell survival
# [16] = measured here: mesenchymal TEM4-18 mCherry cell survival
# [17] = measured here: relative caspase fold change +Dox/-Dox
# [18] = measured here: total cells with miR-34 induction, stronger effect = lower value
# [19] = measured here: total cells without miR-34 induction
smiles,measurement,setting,value
CC1=CC(=O)c2c(O)cccc2C1=O,red/green cell ratio (normalised),[1],0.13 (inactive)
same,normalised cell number,[1]; [15],0.08
same,normalised cell number,[1]; [16],0.01
same,activity remaining,[2],112% (inactive)
same,luciferase signal,[3],276 AU (active)
CN1C2C[C@H](OC(=O)[C@H](CO)c3ccccc3)C[C@H]1[C@@H](O)C2,red/green cell ratio (normalised),[1],0.94 (inactive)
same,normalised cell number,[1]; [15],1.1
same,normalised cell number,[1]; [16],1.03
same,activity remaining,[2],109% (inactive)
same,fold change,[4]; stronger effect = lower value,0.908 (inactive)
same,fold change,[4]; [17],0.859
same,cell count,[4]; [18],8730
same,cell count,[4]; [19],9620
CCC(=O)O[C@H]1CCC2C3CCC4=CC(=O)CC[C@]4(C)C3CC[C@@]21C (some centres not stated),inhibition,[5],28.2%
same,score,[6],0.18
same,rescue above control,[7],-2.54
same,cytochrome c release ratio,[8],0.85
same,inhibition of aggregation,[9],35.3%
same,glutamate uptake change,[10],14.3%
same,aggregation suppression score,[11],0.523
same,parasite load remaining,[12],54.4% (inactive)
same,viability,[12],99.7%
same,red/green cell ratio (normalised),[1],1.2 (inactive)
same,normalised cell number,[1]; [15],1.23
same,normalised cell number,[1]; [16],1.48
same,activity remaining,[2],108% (inactive)
same,fold change,[4]; stronger effect = lower value,0.927 (inactive)
same,fold change,[4]; [17],4.54
same,cell count,[4]; [18],10500
same,cell count,[4]; [19],11300
C=C(C)C1CNC(C(=O)O)C1CC(=O)O (configuration not stated),parasite load remaining,[12],103% (inactive)
same,viability,[12],86.2%
same,red/green cell ratio (normalised),[1],0.79 (inactive)
same,normalised cell number,[1]; [15],0.92
same,normalised cell number,[1]; [16],0.73
same,activity remaining,[2],96.1% (inactive)
C[C@@H]1O[C@@H](O[C@H]2CC[C@]3(C=O)C4CC[C@]5(C)[C@@H](C6=CC(=O)OC6)CC[C@]5(O)C4CC[C@]3(O)C2)[C@H](O)[C@H](O)[C@H]1O (some centres not stated),parasite load remaining,[12],3.9% (inactive)
same,viability,[12],51%
same,red/green cell ratio (normalised),[1],0.21 (inactive)
same,normalised cell number,[1]; [15],0.1
same,normalised cell number,[1]; [16],0.02
same,activity remaining,[2],95.5% (inactive)
C[C@]12CC[C@H](O)CC1=CCC1C2CC[C@]2(C)C(=O)CC[C@@H]12 (some centres not stated),red/green cell ratio (normalised),[1],0.71 (inactive)
same,normalised cell number,[1]; [15],1.37
same,normalised cell number,[1]; [16],0.97
same,fold change,[4]; stronger effect = lower value,0.933 (inactive)
same,fold change,[4]; [17],1.12
same,cell count,[4]; [18],7350
same,cell count,[4]; [19],7880
NC1=NC(=O)N2CC12 (configuration not stated),red/green cell ratio (normalised),[1],0.74 (inactive)
same,normalised cell number,[1]; [15],1.2
same,normalised cell number,[1]; [16],0.88
same,fold change,[4]; stronger effect = lower value,0.901 (inactive)
same,fold change,[4]; [17],0.97
same,cell count,[4]; [18],8180
same,cell count,[4]; [19],9090
same,remaining NAD,[13],10 nM (inactive)
CCC(C)C(=O)O[C@H]1[C@H](O)C2C(CN3CC(C)CCC3[C@@]2(C)O)C2C[C@]34O[C@]5(O)C(OC(=O)C(C)(O)CC)CC[C@@]3(C)C5C(OC(C)=O)[C@@H](OC(C)=O)C4[C@@]21O (some centres not stated),inhibition,[5],-14%
same,score,[6],1.53
same,rescue above control,[7],-1.62
same,cytochrome c release ratio,[8],0.8
same,inhibition of aggregation,[9],60.8%
same,glutamate uptake change,[10],12.6%
same,inclusion score,[14],2
same,aggregation suppression score,[11],1.64
same,parasite load remaining,[12],35.5% (inactive)
same,viability,[12],65.2%
same,red/green cell ratio (normalised),[1],0.9 (inactive)
same,normalised cell number,[1]; [15],1.11
same,normalised cell number,[1]; [16],1
same,activity remaining,[2],105% (inactive)
O=c1cccc2n1C[C@H]1CNCC2C1,parasite load remaining,[12],64.2% (inactive)
same,viability,[12],103%
same,red/green cell ratio (normalised),[1],0.78 (inactive)
same,normalised cell number,[1]; [15],1.31
same,normalised cell number,[1]; [16],1.02
same,activity remaining,[2],107% (inactive)
